Laboratory results taken from PubChem BioAssay AID1159580 (chemical genetic matrix, 2015).
Among all 5,500 compounds or so, about 2,000 (36%) were called active. Not shown: some 18% with an inconclusive outcome. No stated cut-off is given here; in the data, active means normalized growth mostly below about 0.91 (no sharp cut-off); inconclusive means no clear call, values can overlap the other calls; inactive means mostly above about 0.92. The list shows a part of the results.

Assay: chemical genetic growth profiling, strain panel (AID 1159580);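 further: tested at 20 µM; growth read once vehicle control cultures reached saturation at 30 °C; 1 = growth at the plate median or of vehicle wells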
Conditions: growth OD

Measured: normalized growth

CCCCCC(=O)O[C@]1(C(C)=O)CCC2C3CCC4=CC(=O)CC[C@]4(C)C3CC[C@@]21C (some centres undefined)
inactive: S. cerevisiae deletion strains, locus YJR066W, strain TOR1, stronger effect = lower value 0.939 | S. cerevisiae deletion strains, locus YKL009W, strain mrt4, stronger effect = lower value 1.01 | S. cerevisiae deletion strains, locus YKL068W, stronger effect = lower value 1 | S. cerevisiae deletion strains, locus YKL085W, strain MDH1 (second series), stronger effect = lower value 1.01 | S. cerevisiae deletion strains, locus YKL085W, strain MDH1, stronger effect = lower value 1.01 | S. cerevisiae deletion strains, locus YKL160W, strain elf1, stronger effect = lower value 0.998 | S. cerevisiae deletion strains, locus YKL190W, strain CNB1, stronger effect = lower value 1.01 | S. cerevisiae deletion strains, locus YKR001C, strain vps1, stronger effect = lower value 1.01 | S. cerevisiae deletion strains, locus YKR026C, strain gcn3, stronger effect = lower value 1 | S. cerevisiae deletion strains, locus YKR091W, strain srl3, stronger effect = lower value 0.99 | S. cerevisiae deletion strains, locus YLL001W, strain dnm1, stronger effect = lower value 1 | S. cerevisiae deletion strains, locus YLL026W, stronger effect = lower value 1.01 | S. cerevisiae deletion strains, locus YLL041C, strain sdh2, stronger effect = lower value 0.99 | S. cerevisiae deletion strains, locus YLR027C, strain aat2, stronger effect = lower value 1 | S. cerevisiae deletion strains, locus YLR039C, strain RIC1, stronger effect = lower value 1.02 | S. cerevisiae deletion strains, locus YLR058C, strain SHM2, stronger effect = lower value 1.02 | S. cerevisiae deletion strains, locus YLR102C, strain apc9, stronger effect = lower value 1.01 | S. cerevisiae deletion strains, locus YLR113W, strain HOG1, stronger effect = lower value 0.988 | S. cerevisiae deletion strains, locus YLR221C, strain rsa3, stronger effect = lower value 0.999 | S. cerevisiae deletion strains, locus YLR258W, strain gsy2, stronger effect = lower value 1 | S. cerevisiae deletion strains, locus YLR262C, strain YPT6 (second series), stronger effect = lower value 1.02 | S. cerevisiae deletion strains, locus YLR262C, strain YPT6, stronger effect = lower value 1.09 | S. cerevisiae deletion strains, locus YLR268W, strain sec22, stronger effect = lower value 1.02 | S. cerevisiae deletion strains, locus YLR320W, strain mms22, stronger effect = lower value 1.01 | S. cerevisiae deletion strains, locus YLR330W, strain CHS5, stronger effect = lower value 1.01 | S. cerevisiae deletion strains, locus YLR342W, strain FKS1 (second series), stronger effect = lower value 0.997 | S. cerevisiae deletion strains, locus YLR342W, strain FKS1, stronger effect = lower value 0.996 | S. cerevisiae deletion strains, locus YLR357W, strain rsc2, stronger effect = lower value 1.01 | S. cerevisiae deletion strains, locus YLR370C, strain arc18, stronger effect = lower value 0.998 | S. cerevisiae deletion strains, locus YLR371W, strain rom2, stronger effect = lower value 1.01 | S. cerevisiae deletion strains, locus YLR384C, strain iki3, stronger effect = lower value 0.996 | S. cerevisiae deletion strains, locus YLR418C, strain cdc73, stronger effect = lower value 1.01 | S. cerevisiae deletion strains, locus YML016C, strain PPZ1, stronger effect = lower value 1 | S. cerevisiae deletion strains, locus YML032C, strain rad52, stronger effect = lower value 1.01 | S. cerevisiae deletion strains, locus YML120C, strain ndi1, stronger effect = lower value 1 | S. cerevisiae deletion strains, locus YML124C, strain tub3, stronger effect = lower value 1 | S. cerevisiae deletion strains, locus YMR058W, strain fet3, stronger effect = lower value 1.01 | S. cerevisiae deletion strains, locus YMR078C, strain ctf18, stronger effect = lower value 1.01 | S. cerevisiae deletion strains, locus YMR125W, strain sto1, stronger effect = lower value 1.01 | S. cerevisiae deletion strains, locus YMR129W, stronger effect = lower value 1 | S. cerevisiae deletion strains, locus YMR205C, strain PFK2, stronger effect = lower value 0.973 | S. cerevisiae deletion strains, locus YMR223W, strain ubp8, stronger effect = lower value 1.01 | S. cerevisiae deletion strains, locus YMR231W, strain pep5, stronger effect = lower value 1 | S. cerevisiae deletion strains, locus YMR307W, strain GAS1, stronger effect = lower value 1.1 | S. cerevisiae deletion strains, locus YNL067W, strain RPL9B, stronger effect = lower value 0.998 | S. cerevisiae deletion strains, locus YNL071W, strain lat1, stronger effect = lower value 1 | S. cerevisiae deletion strains, locus YNL128W, strain TEP1, stronger effect = lower value 1.02 | S. cerevisiae deletion strains, locus YNL183C, strain NPR1, stronger effect = lower value 0.965 | S. cerevisiae deletion strains, locus YNL209W, strain ssb2, stronger effect = lower value 1 | S. cerevisiae deletion strains, locus YNL233W, strain BNI4, stronger effect = lower value 1.03 | S. cerevisiae deletion strains, locus YNL248C, strain rpa49, stronger effect = lower value 1 | S. cerevisiae deletion strains, locus YNL250W, strain rad50, stronger effect = lower value 1.01 | S. cerevisiae deletion strains, locus YNL271C, strain bni1, stronger effect = lower value 1.02 | S. cerevisiae deletion strains, locus YNL298W, strain CLA4, stronger effect = lower value 1.02 | S. cerevisiae deletion strains, locus YNL307C, strain MCK1, stronger effect = lower value 1.01 | S. cerevisiae deletion strains, locus YNL322C, strain KRE1 (second series), stronger effect = lower value 0.999 | S. cerevisiae deletion strains, locus YNL322C, strain KRE1, stronger effect = lower value 1.01 | S. cerevisiae deletion strains, locus YNR049C, strain mso1, stronger effect = lower value 1 | S. cerevisiae deletion strains, locus YNR052C, strain pop2, stronger effect = lower value 1.02 | S. cerevisiae deletion strains, locus YOL012C, strain htz1 1.02 | S. cerevisiae deletion strains, locus YOL147C, strain pex11, stronger effect = lower value 1 | S. cerevisiae deletion strains, locus YOR001W, strain rrp6, stronger effect = lower value 1.01 | S. cerevisiae deletion strains, locus YOR061W, strain CKA2, stronger effect = lower value 1 | S. cerevisiae deletion strains, locus YOR069W, strain VPS5, stronger effect = lower value 1.01 | S. cerevisiae deletion strains, locus YOR070C, strain gyp1, stronger effect = lower value 1 | S. cerevisiae deletion strains, locus YOR080W, strain dia2, stronger effect = lower value 1 | S. cerevisiae deletion strains, locus YOR083W, strain WHI5, stronger effect = lower value 0.997 | S. cerevisiae deletion strains, locus YOR106W, strain vam3, stronger effect = lower value 1.01 | S. cerevisiae deletion strains, locus YOR136W, strain idh2, stronger effect = lower value 1.02 | S. cerevisiae deletion strains, locus YOR144C, strain elg1, stronger effect = lower value 1.01 | S. cerevisiae deletion strains, locus YOR184W, strain ser1, stronger effect = lower value 0.969 | S. cerevisiae deletion strains, locus YOR231W, strain MKK1, stronger effect = lower value 0.976 | S. cerevisiae deletion strains, locus YOR265W, strain rbl2, stronger effect = lower value 0.998 | S. cerevisiae deletion strains, locus YOR270C, strain vph1, stronger effect = lower value 1.04 | S. cerevisiae deletion strains, locus YOR290C, strain snf2, stronger effect = lower value 0.959 | S. cerevisiae deletion strains, locus YOR316C, strain cot1, stronger effect = lower value 1.01 | S. cerevisiae deletion strains, locus YPL051W, strain arl3, stronger effect = lower value 1.01 | S. cerevisiae deletion strains, locus YPL055C, strain LGE1, stronger effect = lower value 1.01 | S. cerevisiae deletion strains, locus YPL078C, strain atp4, stronger effect = lower value 1.01 | S. cerevisiae deletion strains, locus YPL106C, strain sse1, stronger effect = lower value 0.986 | S. cerevisiae deletion strains, locus YPL240C, strain hsp82, stronger effect = lower value 0.991 | S. cerevisiae deletion strains, locus YPL241C, strain CIN2, stronger effect = lower value 1 | S. cerevisiae deletion strains, locus YPL256C, strain CLN2, stronger effect = lower value 0.958 | S. cerevisiae deletion strains, locus YPR119W, strain clb2, stronger effect = lower value 1.01 | S. cerevisiae deletion strains, locus YPR141C, strain kar3, stronger effect = lower value 1.01 | S. cerevisiae deletion strains, locus YPR163C, strain tif3, stronger effect = lower value 1.01 | S. cerevisiae deletion strains, locus YPR167C, strain met16, stronger effect = lower value 1.01 | S. cerevisiae deletion strains, strain wtn01, stronger effect = lower value 1.01 | S. cerevisiae strains, strain wild type, stronger effect = lower value 1.01
